From PubChem
IL1B secr inh: blocks inflammasome-driven IL-1 beta release. THP-1 LPS/ATP IL-1B secretion, AlphaLISA, 16 h; hits give low values. activity change, % at 57.5 µM. 360,000 tested, 4.7% active. AID 743279; in the data active = activity change below about -50%; inconclusive = mostly about -30% to -49%; note: % is set by controls: 0 for no effect and ±100 for the full control effect
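THP-1 cells pretreated 1 hr with compounds (up to 57.5 uM final), then stimulated with LPS (250 ng/mL final) plus ATP (1.25 mM final); secreted IL-1B measured by AlphaLISA after 16 hr, decreased signal indicating inhibition.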
TDP1 cell noCPT: qHTS for Inhibitors of human tyrosyl-DNA phosphodiesterase 1 (TDP1): qHTS in cells in absence of CPT; DT40 Tdp1-/- hTDP1 cells, no CPT, ATP luminescence, 48 h; Potency, µM (top dose mostly 46.2 µM), for inactives: top-dose activity change, negative = growth inhibition, hits mostly inhibitors; 420,000 tested, 15% active; AID 686978, 2013; note: potency is the fitted concentration of half-maximal effect; % is set by controls: 0 for no effect and ±100 for the full control effect; nearly all actives have a fitted effect of over 55% in size
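No-CPT arm: Tdp1-/-;hTDP1 DT40 cells (400/well) plus compounds, incubated ≥48 hr at 37 °C. Readout CellTiter-Glo luminescence.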
TDP1 cell CPT: growth inhibition of DT40 Tdp1-/-;hTDP1 cells with camptothecin (screen for TDP1 inhibitors); chicken DT40 Tdp1-/-;hTDP1 cells + 20 nM CPT, ATP luminescence, 48 h; Potency, µM (doses to about 46.2 µM), without a hit: at the highest dose activity change, negative = growth inhibition, usual class: inhibitors; 420,000 tested, 12% active; note: potency is the fitted concentration of half-maximal effect; % is set by controls: 0 for no effect and ±100 for the full control effect; nearly all actives have a fitted effect of over 55% in size
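Cell growth measured by CellTiter-Glo luminescence after a minimum 48 h, 37 C compound exposure with 20 nM CPT in Tdp1-knockout DT40 cells stably expressing hTDP1, seeded 400/well; qHTS titration format.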
SW480 rerep: DNA re-replication induction in SW480 cells | 340,000 tested, 1.8% active | SW480 DNA re-replication, Hoechst DNA content imaging, 48 h | AID 624297 | Potency, µM (titrated, usually from 46.1 µM), without a hit: at the top dose re-replication activation, actives largely listed as activators; note: potency is the fitted concentration of half-maximal effect; % of control where 0% means no effect; nearly all actives have a fitted effect of over 55% in size
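Per well, 250 cells were exposed to pinned compound for 48 hr. Nuclear DNA was visualised with Hoechst (40 min, 37 C) and total object intensity recorded by fluorescence scanning.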
Chronic BCR inh: inhibitors of chronic active B-cell receptor signaling; 340,000 tested, 0.05% active; ABC-DLBCL IkBa-CBG/CBR reporter, luminescence ratio, 4 h; Potency, µM (highest dose often 46.1 µM), inactives show top-dose activity change, negative = inhibition, hits mostly inhibitors; active = well fitted inhibition curve with a large enough effect in the signal ratio, with a control signal flat, not every such curve was filed as active; inconclusive = small, poorly fitted or top-dose-only effect, or effect the other way, or a change in a side signal; the % refers to the signal ratio;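 note: potency is the fitted concentration of half-maximal effect; plate controls were basal doxycycline-induced cells for no effect and cells given 10 µM MG132 for full effect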
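Concentration-response series (up to 46 uM) were applied to TMD8 dual-reporter cells for 4 h at 37C with doxycycline. Green/red ratio, after filter-overlap correction, defined %Activity; red signal alone was normalised to basal cells and zero luminescence.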
MCF10A rerep: DNA re-replication induction in MCF 10a cells. MCF 10A DNA re-replication, Hoechst nuclear intensity, 48 h. Potency, µM (top dose mostly 46.1 µM), inactives show at the top dose activity, positive = re-replication, usual class: activators. 350,000 tested, 2.9% active. AID 624296; note: potency is the fitted concentration of half-maximal effect; % of control where 0% means no effect; nearly all actives have a fitted effect of over 50% in size
Starred values were filed as active, the others as inactive; ? = inconclusive; . = no result given; [ ] = dose if it differs, or a comment. Most compounds without a hit are left out; they make up all but 19% or so of the library. Unless noted, calls come from the whole dose curve; as a rule, active = well fitted curve in the direction sought with a large enough effect; inconclusive = small, poorly fitted or top-dose-only effect, or another doubt; inactive = no such curve, though single readings can be large; an effect the other way counts as inactive or inconclusive.

SMILES	IL1B secr inh	TDP1 cell noCPT	TDP1 cell CPT	SW480 rerep	Chronic BCR inh	MCF10A rerep
CN(C)c1ccc(C(=O)NNC(=O)c2ccc(Cl)cc2)cc1	.	-13%	3%	-48%	-2%	-2%
Cc1c(F)cccc1NS(=O)(=O)c1ccc(N2CCCC2=O)cc1	12	-17%	23%	-5%	.	11%
C=CCc1ccccc1OCC(O)CNC1CCCC1 (configuration not stated)	-18	?	?	0%	?	0%
COc1ccc2[nH]c3c(=O)n4c(nc3c2c1)SCC4	-10	-24%	-20%	6%	1%	-1%
COC(=O)[C@]1(Cc2ccccc2)N[C@H](CN(C)S(=O)(=O)c2ccc(C(C)(C)C)cc2)[C@@H]2C(=O)N(Cc3ccccc3)C(=O)[C@@H]21	-22	?	?	?	1%	?
CCOC(=O)c1c(C)c(C(=O)NCc2cccnc2)c(C)n1CC	7	-10%	0%	-9%	7%	-3%
Cc1cc(C)nc(NS(=O)(=O)c2ccc(NC(=O)c3ccccc3[N+](=O)[O-])cc2)n1	9	3%	-1%	-4%	1%	6%
O=C(/C=C/c1ccco1)NC(=S)Nc1cccc([N+](=O)[O-])c1	-7	15µM*	?	?	?	?
OCCNCc1c(OCc2ccc(Cl)cc2)ccc2ccccc12	.	23µM*	18µM*	?	?	?
COc1ccc(C(=O)Nc2nc3c(s2)CCc2cc(OC)ccc2-3)cc1	.	26µM*	23µM*	.	.	.
N[C@H](C(=O)O)C1C(C(=O)O)C1C(=O)O (some centres not stated)	.	1%	2%	.	.	.
COc1cc2c(cc1OC)C(c1ccccc1)N(C(=O)c1ccco1)CC2 (configuration not stated)	-23	21µM*	21µM*	2%	1%	0%
CC(NC(=O)Cc1ccccc1)C1COc2ccccc2O1 (configuration not stated)	2	0%	5%	-3%	0%	-2%
Cc1nn(-c2ccccc2)cc1/C=N/NC(N)=S	0	?	18µM*	-3%[9.22 µM]	?	?
COc1cccc(N2CCN(C(=O)Cn3ncc4c(=O)oc5ccccc5c43)CC2)c1	.	18µM*	16µM*	.	.	.
COc1ccc(OC)c(CN2CCN(C(=O)c3cccc(S(=O)(=O)Nc4ccccc4OC)c3)CC2)c1	-17	?	?	-5%	?	1%
CCc1nnc(NC(=O)c2cc(S(=O)(=O)N3CCN(c4ccccc4)CC3)ccc2Cl)s1	15	-7%	-27%	2%[9.22 µM]	4%	-3%
O=C(c1cc(C2CC2)nn1-c1ccccc1)N1CCN(c2ccccc2O)CC1	?	16µM*	?	0%	0%	11%
FC(F)(F)c1cccc(Nc2cc(-c3ccccc3)nc3ncnn23)c1	-5	?	-29%	-2%	2%	-2%
COc1ccc(C(=O)Nc2ccc(C3=NNC(=O)CC3C)cc2NC(=O)c2ccc(OC)cc2)cc1 (configuration not stated)	?	23µM*	?	?	?	13%
Cc1cc(C)nc(N/N=C/c2ccc(N3CCOCC3)cc2)n1	-18	-16%	?	?	5%	-3%
COC(=O)c1ccc(OCC2NCCc3cc(OC)c(OC)cc32)cc1 (configuration not stated)	-11	?	?	-38%	-8%	-1%
C#CCOCCOCCOCCNc1nc(N2CCN(C(=O)CCCCCCCCCCNC(=O)[C@H](CCCCN)n3cc(CCO)nn3)CC2)nc(N2CCN(C(=O)CCCCCCCCCCNC(=O)[C@H](CCCCN)n3cc(CCO)nn3)CC2)n1	-55*	?	?	17%	?	?
c1cc2c(cc1C1CCCCC1)c1c3n2CCN=C3CCC1	?	?	?	21µM*	?	16µM*
CCN(CC)C(=O)C1=C(C)N(Cc2ccc(F)cc2)C(=O)C(CC(=O)NCC2CCCCC2)C1 (configuration not stated)	-23	21µM*	?	.	.	.
SMILES	IL1B secr inh	TDP1 cell noCPT	TDP1 cell CPT	SW480 rerep	Chronic BCR inh	MCF10A rerep
CC(C)(C)c1ccc(-c2noc(CCC(=O)NCc3ccco3)n2)cc1	-57*	26µM*	18µM*	8%	?	?
COc1ccc(CC2(CO)CCN(Cc3cc4ccccc4o3)CC2)cc1	-80*	16µM*	16µM*	8%	-13%	?
Cc1ccc(N2C(=O)/C(=C/c3cccnc3)SC2=S)cc1	-6	-28%	1%	2%	?	0%
CN(c1ccc(C(=O)N2CCN(c3ccc(F)cc3)CC2)cc1)S(C)(=O)=O	-17	?	13µM*	1%	-5%	1%
COc1cccc(NC(=O)Nc2nc(SC(C)(C)C)ns2)c1	-73*	?	15µM*	-11%	-5%	?
Cc1ccc(S(=O)(=O)CCC(=O)OCC(=O)NC(=O)c2ccccc2)cc1	3	-1%	3%	-2%	0%	18%
Cc1cccc(-n2ncc3c(N4CCCc5ccccc54)ncnc32)c1	13	?	?	21µM*	23%	12µM*
CCOc1ccccc1C(=O)NCC(=O)NNC(=O)c1csc(N2CCOCC2)n1	39	-65%	-88%	.	.	.
CC(C)(C)C(=O)c1c(N)[nH]c(C(=O)c2ccccc2)c1-c1ccccc1Br	-14	16µM*	26µM*	.	.	.
O=C(c1cc(COc2c(F)cccc2F)on1)N1CCC(c2ccccc2F)C1 (configuration not stated)	?	?	-1%	?	?	-14%
CCN(CC)S(=O)(=O)c1ccc(N2CCOCC2)c(NC(=O)c2nn(C(C)C)c(=O)c3ccccc23)c1	-11	5.2µM*	10µM*	.	.	.
CCC(=O)N1CCc2cc(OC)c(OC)cc2C1COc1ccc(C(=O)OC)cc1 (configuration not stated)	-20	?	?	11%	?	24%
CC(C)N1CC(COc2ccc(Cl)cc2Cl)OC1=O (configuration not stated)	?	12%	-3%	-8%	1%	-12%
COc1ccccc1NC(=O)c1cccs1	3	-10%	-6%	-6%	1%	-1%
OCCNc1nc(NCc2ccccc2)c2ccccc2n1	-99*	?	?	-1%	2%	0%
CCn1c(=O)cc(SCC(=O)NCCc2ccc(OC)cc2OC)c2ccccc21	.	23µM*	?	.	.	.
CCCOc1cccc(C(=O)NCCNC(=O)c2ccc(C)nc2)c1	38	-6%	4%	-11%	0%	1%
C[C@@H]1CN([C@H](C)CO)C(=O)CCCn2cc(nn2)CO[C@H]1CN(C)C(=O)Nc1cccc(Oc2ccccn2)c1	13	-1%	-15%	.	.	.
